The text below walks through data of PubChem BioAssay (NCATS).

Results filed as inconclusive are left out. Where a call stands in place of a potency, no number is given. Activity calls are given as the source filed them. Calls follow the shape of the dose curve; as a rule, active = well fitted inhibition curve with a large enough effect; inconclusive = small, poorly fitted or top-dose-only effect; inactive = flat fitted curve, though single readings scatter. Peptide text beside a SMILES is read from it. * marks the point of attachment. Hexanoyl = CCCCCC(=O)*
Potency is read from the fitted curve at half-maximal effect.

The test can be described thus: qHTS for Inflammasome Signaling Inhibitors: IL-1-beta AlphaLISA screen against the NCATS CANVASS Library (AID 1347379).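 Also: human THP-1 cells primed with LPS then triggered with ATP.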 The following applies: THP-1 LPS/ATP, IL-1B AlphaLISA secretion, 16 h; series mostly up to 57.5 µM. The text has this:
Natural products and their derivatives continue to be wellsprings of nascent therapeutic potential. However, many laboratories have limited resources for biological evaluation, leaving their previously isolated or synthesized compounds largely or completely untested. To address this issue, the Canvass library of natural products was assembled (https://tripod.nih.gov/canvass), in collaboration with academic and industry researchers, for quantitative high-throughput screening (qHTS) across a diverse set of cell-based and biochemical assays. The pure (>85% purity by liquid chromatography/mass spectrometry [LC/MS]) Canvass library of 346 natural products were submitted by 45 academic laboratories and companies around the world. We collected pure natural products to circumvent deconvolution and structure elucidation due to time and resource limitations. The library was formatted into 1536-well plates and evaluated in 50 qHTS (in an 11-pnt concentration series) bioassays with broad scope of disease-relevant mechanisms. The resulting data set from 50 different assays was then systematically analyzed to identify overall trends and specific natural products with interesting biological activities. Reported herein are the results of each individual qHTS and their corresponding assay protocol. A qHTS assay, based on AlphaLISA technology, was developed to screen the NCATS CANVASS library to look for novel inflammasome inhibitors. The assay detects IL-1B using AlphaLISA anti-IL-1B acceptor and donor beads. Human THP-1 cells were incubated with Canvass compound for 1 hr, followed by stimulation with lipopolysaccharide and ATP to induce inflammasome activation. Compounds that inhibit activation is flagged and validated. A decreased emission signal, indicating reduced IL-1B secretion, is the desired outcome for this assay. National Center for Advancing Translational Sciences (NCATS), Rockville, MD National Institute of Health (NIH), Bethesda, Maryland
IL-1-beta qHTS protocol: Three microliters containing 3000 THP-1 cells were dispensed into the wells of solid, white, tissue culture treated Greiner 1,536-well plates. Library compounds and positive control, Glyburide, were pin-transferred (23 nL) by a Kalypsys pin-tool equipped with a 1,536-pin array, resulting in final compound concentration ranges of 2.5 nM to 57.5 uM. After 1 hr of cell culture incubation (37 °C, 5% CO2), 1 microL of 1 microg/mL lipopolysaccharide (250 ng/mL, final) and 5 mM ATP (1.25 mM, final) were added to stimulate the cells. After 16 hr of cell culture incubation with the compounds, 1.5 uL of anti-IL-1B acceptor beads (6 ug/mL, final) and biotinylated antibody (0.6 nM, final) were added to the plate, followed by a 1 hr incubation at ambient temperature. To detect the secreted IL-1B, 1.5 uL of AlphaLISA SA-Donor beads (24 ug/mL, final) were added, followed by 30 min of incubation in the dark at ambient temperature. The AlphaLISA signal was read by a PerkinElmer EnVision plate reader with an ultrasensitive luminescence detector and 1536 Plate HTS AlphaScreen aperture (excitation of 680nm and emission of 615nm).
(In qHTS, concentration-response curves come from the screen itself.)
As for `O=Cc1ccc2n1C[C@]1(C[C@H](O)[C@@H](CO)O1)OC2`, the Potency entry was “inactive”.

For the compound `C=CC(C)(C)C(=O)[C@@H](C)[C@@H]1CC[C@@](C)(C=C)O1`, the Potency result is “inactive”.

With `CCC(=O)N[C@@H](C[C@H](C)C(Cl)(Cl)Cl)C(=O)N1C(=O)C=C(OC)[C@@H]1C[C@H](C)CCl`, the Potency result is “inactive”.

Take `COC(=O)[C@]1([C@H]2CCC(=O)O2)CC(=O)c2c(O)cc(C)cc2O1`: the Potency entry is “inactive”.

Turning to `CC(=O)N[C@H](C)c1nc(/C=C/C=C/C(=O)CC2CC(=O)CC[C@]2(C)O)cs1` (stereo not given in full), the Potency entry is “inactive”.

On to `COc1c(O)cc2c(c1O)C(=O)c1c(coc1C)C2=O`, for which the Potency entry was “inactive”.

On to `CC(C)[C@]12CC[C@@]3(C)[C@H](C)CC[C@H](O)[C@@]3(CC1)c1cc3c(cc12)[nH]c1ccccc13`, for which the Potency entry was “inactive”.

As for `O[C@H]1c2ccccc2-c2c3c(cc4c2[C@@H]1NCC4)OCO3`, the Potency is 24.3 µM (active).

In the case of `COc1cc([C@@H]2c3cc4c(cc3C[C@@]3(O[C@@H]5O[C@H](CO)[C@@H](O)[C@H](O)[C@H]5O)COC(=O)[C@H]23)OCO4)cc(OC)c1OC`, the Potency entry is “inactive”.

`C=C[C@@]1(C)CC[C@@H]([C@H](C)C(C)=O)O1`: the Potency result is “inactive”.

As to `C/C=C(/C)c1cc(O)c(C)c2c1Oc1cc(O)cc(C)c1C(=O)O2`, the Potency entry was “inactive”.

`C=C(Cl)[C@](Cl)(CBr)CC[C@@H](Br)C(C)(C)Cl`: the Potency is 4.85 µM (active).

Take `CCC(C)=C1OC(=O)[C@H](C)[C@H](O)[C@H](Cc2cccnc2)NC(=O)C(NC(=O)c2ncccc2O)C(C)OC1=O` (stereo not given in full): the Potency entry was “inactive”.

As for `CC(C)C[C@@H]1c2c(O)c(C=O)c(O)c(C=O)c2O[C@]2(C)C=C[C@@H](C(C)C)C[C@H]12`, the Potency entry was “inactive”.

Turning to `C/C=C1/CN2C3CC1C1C=CC(=O)N4c5ccccc5[C@@]3(C[C@@H]2C2=C[C@H]3C5CC6N(CC[C@@]67c6ccccc6N(C2=O)[C@@H]37)C/C5=C/C)[C@H]14` (stereo not given in full), the Potency is 12.2 µM (active).

In the case of `COc1cc2c(cc1OC)[C@@H](c1ccc3c(c1)OCO3)C(C)[C@@H](C)C2=O` (stereo not given in full), the Potency result is “inactive”.

Consider `CC(C)=CCC/C(C)=C/Cc1cc([C@@H]2CC(=O)c3c(cc(O)c(CC=C(C)C)c3O)O2)ccc1O`, for which the Potency entry is “inactive”.

As for `C=CC(CCCCC)C1C(=O)NC(=O)C1C(=O)C1C2C(C)CC(C(=O)O)CC2CC1(O)C(=O)/C=C/C` (stereo not given), the Potency entry is “inactive”.

On to `CCCc1c2c([nH]c(=O)c1C)C(=O)c1[nH]c(=O)c(C)c(CCC)c1C2=O`, for which the Potency result is “inactive”.

With `COC(=O)[C@@]1(C)CCC[C@]2(C)c3cc(OC)ccc3CC[C@@H]12`, the Potency result was “inactive”.

For the compound `CC[C@@H](c1cc(OC)c(OC)cc1OC)[C@H](C)[C@@H](/C(C)=C/c1cc(OC)c(OC)cc1OC)c1cc(OC)c(OC)cc1OC`, the Potency result was “inactive”.

With `C[C@H](CCC(O)C(C)(O)CO)[C@@]1(O)CC[C@@]2(C)C3=C(CC[C@@]21C)[C@@]1(C)CCC(OC(=O)CCC(=O)O)C(C)(C)[C@@H]1CC3` (stereo not given in full), the Potency result was “inactive”.

As to `C[C@@]12CCC[C@@](C)(C(=O)O)[C@H]1C[C@@H](O)[C@@]13C[C@@H](CC[C@@H]21)[C@](C)(O)C3`, the Potency entry was “inactive”.

As for `Oc1ccc(C2Oc3cc(O)c4c(c3[C@@H]2c2cc(O)cc(O)c2)[C@H]2C(c3ccc(O)cc3)c3c(O)cc5c(c3[C@H]2C4c2ccc(O)cc2)[C@H](c2cc(O)cc(O)c2)C(c2ccc(O)cc2)O5)cc1` (stereo not given in full), the Potency entry is “inactive”.

With `C/C1=C/[C@@H](C)[C@H](O)[C@@H](O)/C=C/CC/C=C/C(=O)O[C@@H]1[C@H](C)C(=O)/C=C/CC1CC(=O)NC(=O)C1`, the Potency entry was “inactive”.

Regarding `C/C(=C\[C@@H](C)CC/C=C/CC/C=C/C(=O)O)[C@H](O)[C@H](C)C(=O)CCCC1CC(=O)NC(=O)C1`, the Potency entry was “inactive”.

As for `C/C(=C\[C@H](C)C(=O)/C=C/CC1CC(=O)NC(=O)C1)[C@@H]1OC(=O)/C=C/CC/C=C/C[C@@H](O)[C@@H]1C`, the Potency is 6.11 µM (active).

As for `CCCCCC(=O)N[C@@H](CC(C)C)C(=O)N[C@H](C=O)CCC(=O)O` (Hexanoyl-Leu-Glu-aldehyde), the Potency result was “inactive”.

Take `O=C1c2c(O)cc(O)cc2OC(c2ccc(O)cc2)C1O` (stereo not given): the Potency entry was “inactive”.

Turning to `COc1ccc2[nH]c3c(c2c1)CCN1C[C@H]2C[C@@H](OC(=O)c4cc(OC)c(OC)c(OC)c4)[C@H](OC)[C@@H](OC)[C@H]2C[C@H]31`, the Potency entry was “inactive”.

On to `C=C1[C@@]2(C)CC3C4(C)CCC(O)C(C)(C)C4CCC3(C)[C@]1(C(=O)OC)C(=O)C(C)(O)C2=O` (stereo not given in full), for which the Potency result is “inactive”.

Take `CC(C)=CCC[C@]1(C)[C@H]2CC(=O)[C@@]3(CO3)[C@@H]1C2`: the Potency result is “inactive”.

As for `O=C1CCC(=O)N(O)CCCCCNC(=O)CCC(=O)N(O)CCCCCNC(=O)CCC(=O)N(O)CCCCCN1`, the Potency result was “inactive”.

Take `COc1ccc([C@@H]2CC(=O)c3c(cc(O)c(C/C=C(\C)CCC=C(C)C)c3O)O2)cc1`: the outcome is “inactive [at 11.5 µM]”.

With `C[n+]1cc2cc(C(N)=O)[nH]c3c(=N)c(Cl)c(N)c1c23`, the Potency result was “inactive”.

As for `CC1(C)CC[C@]2(CO)CC[C@]3(C)C(=CCC4[C@@]5(C)CC[C@H](O)C(C)(C)C5CC[C@]43C)C2C1` (stereo not given in full), the Potency entry was “inactive”.

For `COc1ccc([C@@H]2c3cc4c(cc3C(=O)[C@H](C)C2C)OCO4)cc1OC` (stereo not given in full), the Potency entry was “inactive”.

Regarding `C=C1CC[C@@H](O[C@H]2C[C@@](O)([C@H](C)NC(=O)c3[nH]c(C)c(Cl)c3Cl)[C@H](O)[C@@H](C)O2)[C@@H]2C=C[C@H](C)C(/C(O)=C3/C(=O)[C@H](C(C)C)N([C@@H]4O[C@H](C)[C@H](OC(N)=O)[C@H](OC(C)=O)[C@@H]4OC)C3=O)[C@@H]12` (stereo not given in full), the Potency result is “inactive”.

`C/C=C/C(=O)C1(O)CC2CC(C(=O)O)CC(C)C2C1C1=C2C(=O)NC(=O)C2=C(CCCCC)C(C)O1` (stereo not given): the Potency was 19.3 µM (active).

Take `CC[C@@H]1C[C@@]2(CC)OC(=O)[C@@]3(CC)[C@H](CC)[C@@H]1[C@@H]23`: the Potency result was “inactive”.
